# Rows were chosen to be rich in hits. Some 14% of all compounds tested hit in one or more screens of this group.
# Sm TGR inh = inhibitors of Schistosoma mansoni thioredoxin glutathione reductase. Q962Y6. purified TGR, DTNB reduction, TNB absorbance 405 nm. Potency, µM (doses to about 114 µM), without a hit: at the highest dose activity change, negative = inhibition, hits mostly inhibitors. 360,000 compounds, 3% hits. AID 485364; note: potency is the fitted concentration of half-maximal effect; nearly all actives have a fitted effect of over 60% in size
#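 First, TGR (20 nM dispensed) and NADPH were mixed with compound. Second, a 15 min room-temperature incubation followed. Third, further NADPH and then DTNB were added to start the reaction. Finally, TNB absorbance was monitored kinetically.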
# Pf growth 48h = P. falciparum growth inhibition at 48 hours (one generation); P. falciparum luciferase growth in erythrocytes, 48 h; Potency, µM (highest dose often 28.7 µM), for the others: top-dose activity change, negative = inhibition, hits mostly inhibitors; 310,000 compounds, 5.9% hits; note: potency is the fitted concentration of half-maximal effect
#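 Luciferase-expressing parasites in RBCs, 2% Hct / 0.1% parasitemia final; RPMI 1640 + 0.5% Albumax; 37 C, 5% CO2, one generation; luminescence read-out, lower signal = inhibition.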
# FBPA Giardia inh = Giardia lamblia aldolase inhibition; A8B2U2; purified Giardia FBPA; 290,000 compounds, 0.71% hits; AID 2451; Potency, µM (doses to about 59.6 µM), inactives show top-dose activity, negative = inhibition, usual class: inhibitors; note: potency is the fitted concentration of half-maximal effect; nearly all actives have a fitted effect of over 55% in size
# Target sequence (A8B2U2 whole entry, looked up): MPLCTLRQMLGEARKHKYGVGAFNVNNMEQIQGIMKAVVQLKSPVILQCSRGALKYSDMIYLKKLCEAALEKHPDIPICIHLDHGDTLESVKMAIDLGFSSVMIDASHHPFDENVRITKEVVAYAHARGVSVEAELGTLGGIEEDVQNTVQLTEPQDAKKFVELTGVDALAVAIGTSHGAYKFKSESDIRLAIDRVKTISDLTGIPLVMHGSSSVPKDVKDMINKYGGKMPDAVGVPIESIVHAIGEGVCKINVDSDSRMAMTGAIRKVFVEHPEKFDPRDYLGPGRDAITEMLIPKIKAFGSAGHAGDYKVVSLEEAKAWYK
#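 Giardia FBPA (40 nM reagent) was preincubated 10 min at RT with compound (up to 57.5 uM final), then substrate plus GAPDH/TPI/NAD/arsenate coupling system with diaphorase/resazurin was added; resorufin fluorescence (525/598 nm) was read after 20 min.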
# HCMV inh = human cytomegalovirus inhibition; HFF cells, HCMV-luciferase reporter, 72 h; stronger effect = lower value; activity change, negative = inhibition, % at 57.5 µM; 410,000 compounds, 4.5% hits; AID 1259415; in the data active = activity change below about -60%; inconclusive = no clear call, values can overlap the other calls; inactive = above about -39%
#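 HFF cells seeded 16 h at 37C, treated with compounds, infected with luciferase-reporter HCMV at MOI 1 PFU/cell; luciferase read at 72 h post infection, normalized to buffer-only and Salinomycin controls.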
# Pf growth 96h = P. falciparum growth inhibition at 96 hours; P. falciparum luciferase reporter growth, 96 h; Potency, µM (highest dose often 28.7 µM), for the others: top-dose activity change, negative = inhibition, hits mostly inhibitors; 320,000 compounds, 6.9% hits; note: potency is the fitted concentration of half-maximal effect
#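 96 h incubation, 37 C, 5% CO2, of luciferase-reporter P. falciparum-infected RBCs (2% hematocrit, 0.05% parasitemia final) with test compounds; endpoint luminescence.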
# Numbers without * were called inactive; ? = inconclusive; · = no result shown; [ ] = another dose, or the depositor's remark. Unless noted, calls come from the whole dose curve; as a rule, active = well fitted curve in the direction sought with a large enough effect; inconclusive = small, poorly fitted or top-dose-only effect, or another doubt; inactive = no such curve, though single readings can be large; an effect the other way counts as inactive or inconclusive. % is set by controls: 0 for no effect and ±100 for the full control effect.
SMILES,Sm TGR inh,Pf growth 48h,FBPA Giardia inh,HCMV inh,Pf growth 96h
CCS(=O)(=O)N1CCc2cc(C(=O)NC(C)c3ccccc3)ccc21 (centres undefined),5.2%,·,·,-16.4,·
[O-]/[N+](=C/c1ccc(F)cc1)c1ccccc1,0.5%,?,-7.9%,-79.9*,-23.9%
COc1ccccc1CNC(=O)CCCC(=O)n1ncc2cc(C)ccc21,-9.9%,20.9%,7.6%,-35.9,-4.4%
CCCc1nc2c(sc3nc4c(cc32)COC(C)(C)C4)c(=O)n1CCN(C)C,-4.2%,-22.3%,4.5%,41.0,?
OCCC1CN(C2CCN(c3ccccc3)CC2)CCN1Cc1ccc(F)c(F)c1 (centres undefined),-4.8%,?,0.7%,-3.1,28.7%
COc1ccc(N2CCC(CNS(=O)(=O)c3cccc(C(F)(F)F)c3)C2)cc1 (centres undefined),31.6µM*,?,?,36.9,?
COc1cc(OC)cc(C(=O)Nc2ccc3c(c2)CCCN3C(=O)c2cccs2)c1,0.0%,?,·,-77.5*,?
CCCOc1ccc([N+](=O)[O-])c(N)c1,-1.6%,-5.4%,-3.8%,-14.1,29.1%
CCc1ccc(C2C(C#N)=C(N)SC(N)=C2C#N)cc1,-33.1%,5.86µM*,-25.9%,-6.4,-9.0%
CC1=CC2=NC(=O)/C(=C\c3cc(C)n(-c4ccc(F)cc4)c3C)C(=N)N2O1,-1.6%,4.65µM*,4.1%,-36.2,?
COc1ccccc1CNC(=O)C(=O)NCC(c1ccco1)S(=O)(=O)c1ccc(C)cc1 (centres undefined),-26.3%,·,·,-12.1,·
Cc1ccc(NC(=O)Cc2ccccc2F)cc1S(=O)(=O)N1CCCCCC1,7.3%,?,·,-77.8*,?
Cc1ccc(N2CCN(C(=O)C3CCCN(c4ncnc5c4nc4n5CCCCC4)C3)CC2)c(C)c1 (centres undefined),3.9%,?,·,21.1,14.7µM*
FC(F)(F)Oc1ccccc1C(c1nnnn1-c1ccc2c(c1)OCCO2)N1CCN(C/C=C/c2ccccc2)CC1 (centres undefined),·,·,·,-27.3,·
CC(=O)Nc1ccc(S(=O)(=O)N(CC(=O)NCC2CCCO2)Cc2ccccc2Cl)cc1 (centres undefined),·,·,·,8.1,·
Cc1ccc(S(=O)(=O)N2CCN(C(=O)c3cc(S(=O)(=O)N(C)C)ccc3N3CCCC3)CC2)c(C)c1,-15.1%,2.94µM*,·,-20.0,5.22µM*
CCCCOc1ccccc1C1NC(=O)NC(C)=C1C(=O)OCc1ccco1 (centres undefined),44.7µM*,9.28µM*,1.7%,-31.5,?
Cc1ccc2[nH]c(C)c(/C=N/Nc3nc4ccccc4s3)c2c1,-25.0%,-43.1%,0.6%,55.9,?
COc1ccccc1C(c1nnnn1Cc1ccccc1)N1CCN(C2CCCC2)CC1 (centres undefined),-9.4%,?,-13.0%,9.5,12.3%
O=C(O)c1ccc(N/N=C/c2cc3ccccc3nc2Cl)cc1,1.6%,184.6%,2.4%,54.3,207.0%
CC(C)C[C@@H](CN1CCC[C@H]1CN1C(=O)C(=O)NC[C@@H]1Cc1ccc(O)cc1)N1C[C@H](Cc2ccc(O)cc2)N(CCc2ccccc2)C(=O)C1=O,·,·,·,1.8,·
O=C(Nc1cc(Cl)ccc1N1CCOCC1)c1ccco1,-16.8%,0.6%,·,-35.5,?
Cc1nc2sccn2c(=O)c1CCN1CCC(=C(c2ccccc2)c2ccc(F)cc2)CC1,-10.1%,14.7µM*,3.5%,·,14.7µM*
COc1ccc(-c2nn(-c3ccccc3)cc2/C=C/C(=O)NCCCn2ccnc2)cc1OC,5.9%,11.7µM*,1.4%,-8.9,10.4µM*
Cn1c(N)c(C(=O)COC(=O)C2CCC(C(C)(C)C)CC2)c(=O)n(C)c1=O (centres undefined),-20.8%,13.1µM*,-16.1%,?,·
CCN(Cc1cc(=O)[nH]c2ccccc12)C(=O)c1ccc(C)cc1,2.8%,8.0%,2.6%,28.9,13.4%
CCc1ccc(NC(=O)CSc2nc(N)c(NC(=O)c3ccc(F)c(F)c3)c(=O)[nH]2)cc1,-21.3%,-29.1%,-21.0%,-10.1,-6.5%
CN(CC(=O)NCc1ccccc1Cl)S(=O)(=O)c1ccc2c(c1)n(C)c(=O)c(=O)n2C,-13.9%,?,·,-0.9,-6.4%

# Assay outcomes as filed in PubChem.
